# Calls of active or inactive are those of the source. Entries that show only a call come without a potency. Unless noted, the call rests on the fitted dose curve; in most records, active means well fitted curve in the direction sought with a large enough effect in the repeat runs; inconclusive means weak or mixed curves; inactive means no such curve, though single readings can be large; an effect the other way counts as inactive or inconclusive.
# Legend:
# [1] = qHTS assay to identify small molecule antagonists of the thyroid receptor (TR) signaling pathway (AID 743065); further: nearly all actives have a fitted effect of over 55% in size; further: potency means the concentration at half of the fitted maximal effect
# How it was run: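 GH3.TRE-Luc rat pituitary cells (two TREs driving luciferase) were dosed with compound, then stimulated with 1 nM T3 (final) for 23.5 h at 37 C. ONE-Glo luminescence was the read-out, with CellTiter-Fluor fluorescence as the cytotoxicity counter-screen.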
# [2] = tested on: thyroid hormone receptor (rat, GH3 cells); assay: qHTS assay to identify small molecule agonists of the thyroid receptor (TR) signaling pathway (AID 743066; calls by dose curve)
# [3] = qHTS assay to identify small molecule antagonists of the estrogen receptor alpha (ER-alpha) signaling pathway - cell viability counter screen (AID 743074; calls by dose curve;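 further: HEK293 cells carrying ER-alpha-UAS-bla reporter stimulated with 17beta-estradiol; nearly all actives have a fitted effect of over 45% in size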)
# Aromatase (Homo sapiens) = Aromatase (Homo sapiens) (UniProt P11511); assay: qHTS assay to identify aromatase inhibitors (AID 743083); further: nearly all actives have a fitted effect of over 55% in size; further: potency means the concentration at half of the fitted maximal effect
# Chain of Aromatase (Homo sapiens) (P11511 whole entry, looked up): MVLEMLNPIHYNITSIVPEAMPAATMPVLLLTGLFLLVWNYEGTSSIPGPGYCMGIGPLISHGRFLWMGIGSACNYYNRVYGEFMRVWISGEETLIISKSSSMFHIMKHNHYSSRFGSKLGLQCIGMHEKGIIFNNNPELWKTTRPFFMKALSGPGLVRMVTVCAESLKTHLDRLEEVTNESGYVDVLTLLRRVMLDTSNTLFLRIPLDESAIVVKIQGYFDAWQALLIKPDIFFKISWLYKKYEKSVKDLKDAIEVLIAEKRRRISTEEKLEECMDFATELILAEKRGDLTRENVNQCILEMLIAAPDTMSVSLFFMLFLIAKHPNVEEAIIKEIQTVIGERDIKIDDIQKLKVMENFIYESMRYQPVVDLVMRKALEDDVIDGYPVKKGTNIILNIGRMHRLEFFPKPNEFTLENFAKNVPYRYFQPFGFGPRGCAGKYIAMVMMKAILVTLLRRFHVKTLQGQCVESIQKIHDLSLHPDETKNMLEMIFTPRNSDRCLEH
# [4] = qHTS assay to identify aromatase inhibitors - cell viability counter screen (AID 743084);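 further: cells stimulated with testosterone during compound exposure; nearly all actives have a fitted effect of over 55% in size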; further: potency means the concentration at half of the fitted maximal effect
# [5] = target: Aryl hydrocarbon receptor (Homo sapiens) (UniProt P35869); assay: qHTS assay to identify small molecule that activate the aryl hydrocarbon receptor (AhR) signaling pathway (AID 743085); further: nearly all actives have a fitted effect of over 15% in size; further: potency means the concentration at half of the fitted maximal effect;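 on activation: HG2L7.5c1 human HepG2 liver cells with stably integrated DRE-driven firefly reporter; series mostly up to about 70 µM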
# Chain of Aryl hydrocarbon receptor (Homo sapiens) (P35869 whole entry, looked up): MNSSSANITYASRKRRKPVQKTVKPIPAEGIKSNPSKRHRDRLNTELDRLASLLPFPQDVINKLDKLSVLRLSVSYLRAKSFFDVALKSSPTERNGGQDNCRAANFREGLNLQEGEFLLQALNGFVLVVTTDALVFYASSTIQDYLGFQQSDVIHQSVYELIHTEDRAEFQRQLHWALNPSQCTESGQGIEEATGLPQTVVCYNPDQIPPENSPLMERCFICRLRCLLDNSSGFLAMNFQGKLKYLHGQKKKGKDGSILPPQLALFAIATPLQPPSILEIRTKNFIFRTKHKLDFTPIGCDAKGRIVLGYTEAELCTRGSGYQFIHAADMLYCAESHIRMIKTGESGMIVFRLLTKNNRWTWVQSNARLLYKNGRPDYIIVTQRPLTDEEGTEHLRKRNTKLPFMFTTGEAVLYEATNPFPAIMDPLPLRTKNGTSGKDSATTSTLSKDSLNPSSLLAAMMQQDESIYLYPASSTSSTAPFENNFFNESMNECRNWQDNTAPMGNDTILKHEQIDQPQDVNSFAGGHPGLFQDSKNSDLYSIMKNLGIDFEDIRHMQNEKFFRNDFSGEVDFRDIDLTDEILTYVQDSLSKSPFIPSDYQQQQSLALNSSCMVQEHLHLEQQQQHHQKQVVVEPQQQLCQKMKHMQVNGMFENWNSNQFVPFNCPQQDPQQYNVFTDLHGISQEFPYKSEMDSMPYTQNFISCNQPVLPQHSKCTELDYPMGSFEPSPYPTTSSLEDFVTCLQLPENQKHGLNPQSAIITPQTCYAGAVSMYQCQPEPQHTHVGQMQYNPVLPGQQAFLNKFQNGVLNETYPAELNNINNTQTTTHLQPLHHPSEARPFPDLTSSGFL
# How it was run: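 Compounds were tested in HepG2 hepatocellular carcinoma cells harbouring a stably integrated luciferase gene under control of 20 DREs. Increased reporter signal after 24 h treatment at 37C was taken as AhR activation.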
# [6] = qHTS assay to identify small molecule that activate the aryl hydrocarbon receptor (AhR) signaling pathway - cell viability counter screen (AID 743086); further: nearly all actives have a fitted effect of over 45% in size; further: potency means the concentration at half of the fitted maximal effect
# How it was run: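 HepG2-AhR-luc (HG2L7.5c1) cells, 4000/well, treated 24 h at 37 C with compound; viability measured as CellTiter-Fluor fluorescence after 30 min in the same wells as the luciferase read.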
# [7] = target: Peroxisome proliferator-activated receptor gamma (Homo sapiens) (UniProt P37231); assay: qHTS assay to identify small molecule agonists of the peroxisome proliferator-activated receptor gamma (PPARg) signaling pathway (AID 743094; active means well fitted activation curve with a large enough effect in the signal ratio in the repeat runs, not every such curve was filed as active; inconclusive means weak or mixed curves, or effect the other way; inactive means no such curve, though single readings can be large or run the other way; the % refers to the signal ratio)
# Chain of Peroxisome proliferator-activated receptor gamma (Homo sapiens) (P37231 whole entry, looked up): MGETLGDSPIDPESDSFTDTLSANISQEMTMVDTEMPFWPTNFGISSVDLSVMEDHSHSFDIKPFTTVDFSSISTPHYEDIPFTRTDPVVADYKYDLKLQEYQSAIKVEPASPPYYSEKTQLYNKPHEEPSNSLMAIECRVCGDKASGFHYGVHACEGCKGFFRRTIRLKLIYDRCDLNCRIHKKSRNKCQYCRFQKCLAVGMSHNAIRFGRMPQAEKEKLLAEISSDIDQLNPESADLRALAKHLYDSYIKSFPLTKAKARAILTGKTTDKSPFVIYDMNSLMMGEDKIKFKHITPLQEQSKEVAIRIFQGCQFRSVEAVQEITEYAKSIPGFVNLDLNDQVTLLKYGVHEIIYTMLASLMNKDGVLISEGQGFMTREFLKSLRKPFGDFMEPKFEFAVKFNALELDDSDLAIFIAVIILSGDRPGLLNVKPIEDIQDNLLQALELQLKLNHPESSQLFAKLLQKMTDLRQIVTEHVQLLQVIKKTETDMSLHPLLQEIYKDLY
# How it was run: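 Cells from the PPARg UAS-bla HEK293H line are plated and incubated 5 h at 37C. Compounds in DMSO are pinned in and left 17 h at 37C. LiveBLAzer B/G substrate is then added for 1 h at room temperature before fluorescence is measured.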
# [8] = target: Peroxisome proliferator-activated receptor gamma (Homo sapiens) (UniProt P37231); assay: qHTS assay to identify small molecule antagonists of the peroxisome proliferator-activated receptor gamma (PPARg) signaling pathway (AID 743191; calls by dose curve; further: nearly all actives have a fitted effect of over 30% in size; further: potency means the concentration at half of the fitted maximal effect)
# How it was run: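 GeneBLAzer PPARg UAS-bla HEK293H cells, 5 h post-plating, exposed to compounds 17 h at 37C. LiveBLAzer B/G FRET substrate added for 1 h at room temperature; beta-lactamase reporter read by fluorescence intensity.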
# [9] = qHTS assay for small molecule agonists of the antioxidant response element (ARE) signaling pathway (AID 743202; active means well fitted activation curve with a large enough effect in the signal ratio in the repeat runs, not every such curve was filed as active; inconclusive means weak or mixed curves, or effect the other way; inactive means no such curve, though single readings can be large or run the other way; the % refers to the signal ratio; further: potency means the concentration at half of the fitted maximal effect)
# How it was run: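 HepG2 ARE-bla reporter line, 2,000 cells/well; 5 h preincubation 37 C/5% CO2; compound (DMSO) 16 h 37 C; B/G FRET substrate 2 h RT; fluorescence intensity.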
# [10] = qHTS assay for small molecule agonists of the antioxidant response element (ARE) signaling pathway - cell viability counter screen (AID 743203; calls by dose curve; further: nearly all actives have a fitted effect of over 55% in size; further: potency means the concentration at half of the fitted maximal effect)
# How it was run: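 Cytotoxicity was tested in parallel with the ARE reporter screen. ARE-bla HepG2 cells were exposed to compounds for 16 hrs, and viability was taken from CellTiter-Glo luminescence.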
# [11] = qHTS assay for small molecule activators of the heat shock response signaling pathway - cell viability counter screen (AID 743209); further: nearly all actives have a fitted effect of over 50% in size; further: potency means the concentration at half of the fitted maximal effect
# How it was run: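 Cytotoxicity counter screen run in parallel with the HSE beta-lactamase reporter, using the same wells. HeLa HSE-bla cells received compound for 5 h at 37 C; ATP-based CellTiter-Glo luminescence was measured after 30 min at room temperature.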
# [12] = qHTS assay to identify small molecule agonists of the peroxisome proliferator-activated receptor delta (PPARd) signaling pathway - cell viability counter screen (AID 743211); further: nearly all actives have a fitted effect of over 55% in size; further: potency means the concentration at half of the fitted maximal effect
# How it was run: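 Counter screen for cytotoxicity run in parallel with the PPARd reporter screen. Beta-lactamase reporter HEK293H cells exposed to compounds 17 h; ATP-based CellTiter-Glo luminescence quantified viability.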
# [13] = qHTS assay to identify small molecule antagonists of the estrogen receptor alpha (ER-alpha) signaling pathway using the BG1 cell line - cell viability counter screen (AID 743081);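 further: compound given together with 17beta-estradiol as the ER stimulus; nearly all actives have a fitted effect of over 45% in size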; further: potency means the concentration at half of the fitted maximal effect
# [14] = qHTS assay to identify small molecule antagonists of the peroxisome proliferator-activated receptor gamma (PPARg) signaling pathway - cell viability counter screen (AID 743194); details: Potency: co-treated with 50 nM rosiglitazone; further: nearly all actives have a fitted effect of over 55% in size; further: potency means the concentration at half of the fitted maximal effect
# How it was run: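 Cytotoxicity counter screen in PPARg-bla HEK293H cells, same wells as reporter assay. Compounds plus 50 nM rosiglitazone (final) for 17 h at 37 C, then viability read by CellTiter-Glo luminescence.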
# [15] = qHTS assay for small molecule activators of the heat shock response signaling pathway (AID 743210; active means well fitted activation curve with a large enough effect in the signal ratio in the repeat runs, with a control signal flat, not every such curve was filed as active; inconclusive means weak or mixed curves; the % refers to the signal ratio;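 further: HeLa cells with beta-lactamase reporter driven by heat shock elements; series mostly up to about 63 µM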)
# How it was run: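 Beta-lactamase reporter read-out: FRET substrate fluorescence after 2.5 h at RT, following 5 h compound treatment at 37 C of HeLa cells carrying HSE-driven bla reporter; quantitative HTS format.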
# [16] = target: Estrogen receptor (Homo sapiens) (UniProt P03372); assay: qHTS assay to identify small molecule agonists of the estrogen receptor alpha (ER-alpha) signaling pathway (AID 743075; calls by dose curve;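 further: HEK293 GripTite cells with ER-alpha and UAS-driven beta-lactamase reporter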; further: potency means the concentration at half of the fitted maximal effect)
# Chain of Estrogen receptor (Homo sapiens) (P03372 whole entry, looked up): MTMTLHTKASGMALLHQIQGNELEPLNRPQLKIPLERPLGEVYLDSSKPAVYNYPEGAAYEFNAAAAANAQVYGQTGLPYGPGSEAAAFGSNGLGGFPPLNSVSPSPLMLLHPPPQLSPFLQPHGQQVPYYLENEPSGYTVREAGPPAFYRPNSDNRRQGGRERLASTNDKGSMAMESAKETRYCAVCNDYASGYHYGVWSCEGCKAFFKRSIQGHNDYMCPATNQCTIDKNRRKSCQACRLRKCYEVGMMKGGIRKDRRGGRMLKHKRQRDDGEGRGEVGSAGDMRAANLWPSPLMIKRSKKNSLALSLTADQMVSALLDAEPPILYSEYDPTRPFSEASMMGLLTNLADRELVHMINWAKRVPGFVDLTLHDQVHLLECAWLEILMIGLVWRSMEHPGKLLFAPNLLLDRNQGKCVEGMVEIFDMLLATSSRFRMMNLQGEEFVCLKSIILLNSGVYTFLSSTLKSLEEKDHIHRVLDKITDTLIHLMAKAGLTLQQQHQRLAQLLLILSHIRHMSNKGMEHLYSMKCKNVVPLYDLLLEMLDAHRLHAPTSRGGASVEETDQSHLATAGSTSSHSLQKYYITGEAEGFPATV
# [17] = target: Estrogen receptor (Homo sapiens) (UniProt P03372); assay: qHTS assay to identify small molecule agonists of the estrogen receptor alpha (ER-alpha) signaling pathway using the BG1 cell line (AID 743079); further: nearly all actives have a fitted effect of over 20% in size; further: potency means the concentration at half of the fitted maximal effect
# [18] = qHTS assay to identify small molecule antagonists of the estrogen receptor alpha (ER-alpha) signaling pathway using the BG1 cell line (AID 743080; calls by dose curve;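 further: BG1 cells stimulated with 17beta-estradiol alongside compound; nearly all actives have a fitted effect of over 25% in size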; further: potency means the concentration at half of the fitted maximal effect)
# How it was run: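 Luciferase inhibition measured with ONE-Glo after 30 min at RT in BG1Luc4E2 cells given test compounds and 17beta-estradiol for 21.5 h at 37 C; CellTiter-Fluor viability read in the same wells beforehand.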
SMILES,Potency [1],Potency [2],Potency [3],Potency (Aromatase (Homo sapiens)),Potency [4],Potency [5],Potency [6],Potency [7],Potency [8],Potency [9],Potency [10],Potency [11],Potency [12],Potency [13],Potency [14],outcome [15],Potency [16],Potency [17],Potency [18]
CCOC(=O)COc1cc(-c2nn(C)c(OC(F)F)c2Cl)c(F)cc1Cl,inactive,inactive,inactive,inactive,inactive,19.3 µM (active),inactive,inactive,inactive,inactive,inactive,inactive,inactive,–,–,–,–,–,–
BrCC(Br)C1CCC(Br)C(Br)C1 (stereo not given),48.3 µM (active),inactive,inactive,inactive,inactive,–,inactive,inactive,inactive,–,inactive,inactive,inactive,inactive,inactive,inactive,–,–,–
C=CC(=O)OC,inactive,inactive,inactive,inactive,inactive,–,inactive,–,–,inactive,inactive,inactive,inactive,inactive,inactive,inactive,–,–,–
CCCCN(N=O)C(=N)N[N+](=O)[O-],49.6 µM (active),inactive,inactive,–,inactive,–,inactive,inactive,–,inactive,inactive,–,inactive,inactive,inactive,–,–,–,–
CCOP(=O)(OCC)Oc1ccc([N+](=O)[O-])cc1,inactive,inactive,inactive,–,inactive,inactive,inactive,inactive,22.1 µM (active),–,inactive,inactive,inactive,inactive,–,inactive,–,–,–
c1cc2ccc3cccc4ccc(c1)c2c34,inactive,inactive,–,inactive,inactive,inactive,–,–,–,–,–,inactive,–,–,–,–,inactive,inactive,inactive
CC[C@H]1C[C@H]2[C@@H]3CCC4=CC(=O)CC[C@@H]4[C@H]3CC[C@]2(C)[C@H]1O,21.1 µM (active),inactive,–,inactive,inactive,–,inactive,inactive,–,29.8 µM (active),inactive,inactive,–,–,inactive,inactive,inactive,10.6 µM (active),–
C=CC[C@]1(O)CC[C@H]2[C@@H]3CCC4=CC(=O)CCC4=C3C=C[C@@]21C,10.6 µM (active),inactive,–,–,inactive,5.96 µM (active),inactive,–,–,–,inactive,inactive,inactive,inactive,–,inactive,1.69 µM [inconclusive] (active),1.33 µM (active),29.8 µM (active)
c1ccc(CN2CCNCC2)cc1,inactive,inactive,inactive,–,inactive,–,inactive,–,–,inactive,inactive,inactive,inactive,inactive,inactive,–,–,–,–
O=C1C(Cl)C(CCl)CN1c1cccc(C(F)(F)F)c1 (stereo not given),inactive,inactive,inactive,inactive,inactive,–,inactive,inactive,21.9 µM (active),–,inactive,inactive,inactive,inactive,inactive,inactive,–,–,–
CC(C)(Cl)[N+](=O)[O-],inactive,inactive,inactive,inactive,inactive,–,inactive,inactive,inactive,inactive,inactive,inactive,inactive,inactive,inactive,inactive,–,–,–
NS(=O)(=O)C(F)(F)C(F)(F)C(F)(F)C(F)(F)C(F)(F)C(F)(F)C(F)(F)C(F)(F)F,61.1 µM (active),inactive,–,inactive,inactive,–,inactive,inactive,–,–,68.6 µM (active),49 µM (active),–,–,43.6 µM (active),–,43.6 µM [inconclusive] (active),inactive,–
COC(C)(C)CCC[C@H](C)C/C=C/C(C)=C/C(=O)OC(C)C,61.1 µM (active),inactive,inactive,inactive,inactive,inactive,inactive,inactive,–,–,–,–,38.9 µM (active),inactive,–,–,–,–,–
CCCCCC[N+](=O)[O-],inactive,inactive,inactive,inactive,inactive,inactive,inactive,–,–,–,inactive,inactive,inactive,inactive,–,inactive,–,–,–
O=S1(=O)OC(c2cc(Br)c(O)c(Br)c2)(c2cc(Br)c(O)c(Br)c2)c2ccccc21,28.1 µM (active),inactive,–,22.3 µM (active),25 µM (active),inactive,28.1 µM (active),–,inactive,inactive,–,–,–,22.3 µM (active),–,inactive,inactive,–,–
O=Cc1ccc2c(c1)OCO2,inactive,inactive,inactive,inactive,inactive,–,inactive,inactive,–,inactive,inactive,–,inactive,inactive,inactive,–,–,–,–

# — PubChem BioAssay (Tox21)
